Composite z-score data for 28 molecules are collected here from PubChem BioAssay.

Each structure is given as a SMILES string.

This assay in a line: COS7 lysate on small-molecule microarray, probe aHis, 635 nm (AID 1123).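 Also: z-score combines 667nm fluorescence intensity with signal-to-noise per printed compound spot.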 The conditions noted are these: COS7 cell lysate, fluorescence, higher = more signal.
`Cc1ccccc1C(O)C1C=CC2C(=O)N(C)C(=O)C2N1N(c1ccccc1)c1ccccc1` (stereo not drawn) gave a composite z-score of -0.266. Next, `COc1ccc([Si](C)(C)[C@@H]2[C@@H](CC(=O)N(CCO)Cc3ccccc3)O[C@]3(C(=O)N(Cc4cccc(N5C(=O)c6cccc7cccc5c67)c4)c4ccccc43)[C@H]2C)cc1`: 0.135; `C=C[C@@H](COC(C)=O)N(C(=O)OC(C)(C)C)S(=O)(=O)c1ccc(Br)cc1`: 0.155. For the molecule `C=C(COC)/C(=C/C[C@H](OC(C)=O)c1ccc(OCCO)cc1)c1cc(C(=O)OC)ccc1OC`, the composite z-score is 0.685. With `Cc1ccc(S[C@]2(C(=O)NCC(F)(F)F)CC(=O)N(Cc3ccccc3C(F)(F)F)[C@@H]2c2ccc(CO)cc2I)cc1` the figure was 0.616; with `COC(=O)[C@@]1(Cc2ccc(F)cc2)[C@H]2c3cc(C(=O)N4CCCC4)n(CCc4ccc(O)c(O)c4)c3C[C@H]2CN1C(=O)c1ccccc1`, 1.83; with `COCCOC(=O)N1C(=O)[C@@]2(c3cc(C#CCC(C(=O)OC)C(=O)OC)ccc31)[C@H](C(=O)N1CCc3cc(OC)c(OC)cc3C1)[C@H]1C(=O)O[C@H](c3ccccc3)[C@H](c3ccccc3)N1[C@@H]2c1ccc(OCCO)cc1`, 1.2. With `COc1ccc(CCN2C(=O)[C@@]3(Cc4ccccc42)c2ccccc2C(=O)N(Cc2ccccc2OC)[C@H]3c2ccc(CO)cc2)cc1` the figure was 0.215; with `CN(C)CCCNC(=O)[C@@]1(c2ccc([N+](=O)[O-])cc2)CC(=O)N(CC23CC4CC(CC(C4)C2)C3)[C@@H]1c1ccc(CO)cc1I`, 2.86. Next, `CCCC[C@@H]1C[C@H]1[C@@H](NC(=O)c1cccs1)c1ccc(C(F)(F)F)cc1`: -0.559.

`COC(=O)C1=CC(CCCO)=CC(C2CC2)N(C)C=C1C(=O)OC` (stereo not drawn): the composite z-score came out at 1.09. Next, `CC(=O)c1ccc(C(O)C2C=CC3C(=O)N(c4ccccc4)C(=O)C3N2Nc2ccc(C#N)cc2)cc1` (stereo not drawn): 2.46; `COCCOC(=O)N1C(=O)[C@@]2(c3cc(C#CC4=CCCCC4)ccc31)[C@H](c1ccc(OCCO)cc1)N1[C@H](c3ccccc3)[C@H](c3ccccc3)OC(=O)[C@H]1[C@@H]2C(=O)NC[C@H](O)c1ccccc1`: 1.22. Regarding `CCCC[C@@H]1C[C@H]1[C@@H](NC(=O)Cc1ccccc1)c1ccc(-c2ccccc2)cc1`, the composite z-score was determined as 2.02. With `CCCCN1CC=CC23O[C@@H]4/C=C\CCC(C)OC(=O)C4[C@H]2C(=O)N(C(CO)C(C)C)[C@@H]3C1=O` (stereo partly drawn) the figure was -0.407; with `CO[C@H]1O[C@H](CO)[C@@H](OC(=O)Nc2ccccc2-c2ccccc2)[C@H](OC(=O)Nc2ccc3c(c2)OCO3)[C@H]1OC(=O)Nc1ccc2c(c1)OCO2`, 2.8. Next, `C=CCN1C(=O)[C@@]2(O[C@@H](CCn3cc([C@H](O)c4ccccc4)nn3)[C@H]([Si](C)(C)c3ccc(OC)cc3)[C@H]2C)c2cc(N3CCC3=O)ccc21`: 0.901; `C=CCN1C(=O)[C@@]2(CCS(=O)(=O)c3ccccc3)N=C(c3ccc(OCCCO)cc3)O[C@H]2c2ccccc21`: 2.53. Consider `COC(=O)CCCCCCC(=O)Nc1ccc(NC(=O)CCCC[P+](c2ccccc2)(c2ccccc2)c2ccccc2)cc1`, for which the composite z-score was -0.478.

In the case of `CC(CO)N1C(=O)[C@@H]2[C@H]3C(=O)OCC=C[C@H]3OC23C=CCN(C(C)(C)C)C(=O)[C@@H]13` (stereo partly drawn), the composite z-score was -0.856. Next, `[N-]=[N+]=Nc1ccccc1[C@@H]1OC(c2ccc(OCCCO)cc2)=N[C@]1(Cc1ccccc1)C(=O)NCC(O)CO` (stereo partly drawn): 3.2.

On to `CC1CC/C=C\[C@H]2OC34C=CCN(c5ccc(Cl)cc5)C(=O)[C@H]3N(CCCCCO)C(=O)[C@]4(C)C2C(=O)O1` (stereo partly drawn), for which the composite z-score was -0.779. With `C=CCC(OC(C)=O)[C@@H]1[C@@H](N(Cc2cccc3ccccc23)C(=O)c2cccc3ccccc23)c2cc(OCCCO)ccc2N1C(=O)c1ccc(-c2ccccc2)cc1` (stereo partly drawn) the figure was 0.888; with `CN1C(=O)C2C=CC(C(O)c3ccccn3)N(N(c3ccccc3)c3ccccc3)C2C1=O` (stereo not drawn), -0.123; with `CC(C)(C)N1CC=CC23O[C@@H]4C=CCCOC(=O)C4[C@H]2C(=O)N(CCO)[C@@H]3C1=O` (stereo partly drawn), -1.09. In the case of `Cc1ccc(S[C@]2(C(=O)NCCCN(C)C)CC(=O)N(C3CCCCC3)[C@@H]2c2ccc(CO)cc2)cc1`, the composite z-score is -0.111. Next, `CCOc1cc(C(O)C2C=CC3C(=O)N(c4ccccc4)C(=O)C3N2Nc2ccc(C#N)cc2)ccc1O` (stereo not drawn): 0.825; `COCCOC(=O)N1C(=O)[C@@]2(c3cc(C#Cc4ccc(OC)cc4)ccc31)[C@H](C(=O)Nc1nc3ccccc3s1)[C@H]1C(=O)O[C@H](c3ccccc3)[C@H](c3ccccc3)N1[C@@H]2c1ccc(OCCO)cc1`: 0.757.
